Assay outcomes (PubChem)
Imprint erasure = genomic imprint erasure induction; mouse ES Peg3-LacZ reporter, beta-gal luminescence, 40 h; Potency, µM (highest dose often 60.7 µM), usual class: activators; hit rate 0.02% among 110,000
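Each well holds 300 Peg3LacZ-Neo (maternal) female ES cells incubated 40 h at 37C, 5% CO2. LacZ is measured by BetaGlo luminescence, with AC50 and maximum efficacy derived from dose-response curves.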
p53ts 39C tox = kills p53ts cells at the nonpermissive temperature. AID 902. H1299-p53A138V viability at 39C, ATP luminescence, 24 h. hit rate 1.5% among 130,000. Potency, µM (highest dose often 46.1 µM), hits mostly cytotoxic; further: nearly all actives have a fitted effect of over 55% in size
p53ts 32C kill = cytotoxicity in p53ts cells at permissive temperature. H1299-p53A138V at 32C, ATP luminescence viability, 24 h. Potency, µM (doses to about 46.1 µM), usual class: cytotoxic. hit rate 0.93% among 130,000; further: nearly all actives have a fitted effect of over 55% in size
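H1299-p53 A138V cells (temperature-sensitive p53) exposed 24 h to up to 46 uM compound at 32C, where p53 is wild-type in conformation. Viability read as ATP luminescence and normalised to DMSO and 100 uM tamoxifen. AC50 fitted with the Hill equation.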
Numbers stand for hits; . = inactive; ? = inconclusive; / = not tested or not shown; ! = not active in a repeat; [ ] = another dose, or the depositor's remark. This is a sample that favours compounds with a hit; in the whole collection about 1.6% have one here. The call rests on the fitted dose curve; in most records, active means well fitted curve in the direction sought with a large enough effect; inconclusive means small, poorly fitted or top-dose-only effect, or another doubt; inactive means no such curve, though single readings can be large; an effect the other way counts as inactive or inconclusive.

SMILES	Imprint erasure	p53ts 39C tox	p53ts 32C kill
CCc1ccccc1NC(=O)N1CCN(Cc2nc3ccc(C)cc3o2)CC1	.[10.9 µM]	.	.
CC1=C(c2ccc(C)c(C)c2)S(=O)(=O)N=C1N1CCC(C(=O)Nc2ccc(Cl)cc2)CC1	.[10.9 µM]	.	.
CCc1ccc(C2=CC(c3cccc(C)c3)n3c(nc4ccccc43)N2)cc1 (configuration not stated)	.[10.9 µM]	5.01µM	8.91µM
Cc1cc(NC(=O)c2ccc(Cl)cc2)no1	.	7.94µM	7.94µM
Cc1ccc(O)c(NC(=O)c2noc3c2CCCCC3)c1	.[10.9 µM]	?	12.6µM
COc1ccc2c(c1)sc1nc(-c3ccccc3)cn12	.	1.3µM	0.63µM
CCCCN(C)CCCNC(=O)C1CCN(c2nc3ccc(CC)cc3s2)CC1	.[10.9 µM]	?	12.6µM
Cc1ccc(NC(=O)CCc2c(C)nn(-c3ccc(N4CCCCC4)nn3)c2C)cc1F	.[10.9 µM]	13µM	?
Cc1nn(C(C)(C)C)c(OC(=O)c2ccc3c(c2)OCO3)c1S(=O)(=O)c1ccccc1	.	16µM	.
CC(C)NC(=O)N1CCC2(CC1)CCN(S(=O)(=O)c1ccccc1)CC2	/	.	.
C=CCNC(=O)c1ccc(OC)cc1OC	.	.	.
CC(C)N(Cc1ccccc1)S(=O)(=O)c1n[nH]c(C(C)(C)C)n1	.[10.9 µM]	.[9.22 µM]	.[9.22 µM]
Cc1ccccc1OCC(=O)Nc1nnc(SCc2cc(=O)n3cc(Cl)ccc3n2)s1	.[10.9 µM]	?	.
CC(C)c1ccc(-c2noc(SCC(=O)N3CCCCC3)n2)cc1	.[10.9 µM]	15.8µM	12.6µM
Cc1cc(C)n2nc(CNS(=O)(=O)c3ccccc3)nc2n1	.[10.9 µM]	.	.
COC(=O)c1nc2n(n1)C(c1cccc(Cl)c1)C(C(=O)Nc1ccccc1OC)=C(C)N2 (configuration not stated)	.[10.9 µM]	.	.
CCc1ccccc1NC(=O)CN(C)C(=O)Cn1ncc(Cl)c(Cl)c1=O	/	3.16µM	3.55µM
CN(Cc1ccccc1)C(=O)Nc1ccc2c(c1)N(C)C(=O)c1ccccc1S2	.[10.9 µM]	13µM	?
COCCn1c(=O)c(-c2cccc(C#N)c2)nc2cnc(N3CCOCC3)nc21	.	.	.
Cc1ccc(S(=O)(=O)c2c(C)nn(C(C)(C)C)c2OC(=O)c2ccc(Br)o2)cc1	.	.	10µM
CC1CCc2nc(NC(=O)C3CCCO3)sc2C1 (configuration not stated)	.	13µM	10µM
CCC1=C2CC[C@H]3C(=O)N(CC)C(=O)[C@H]3[C@H]2[C@@]2(Cc3ccccc3)C(=NCC3CC3)OC(=O)N2C1=O	.	.	.
COC(=O)C1C(=O)c2c([nH]c(C(=O)OC3CCCCCC3)c2C)CC1C (configuration not stated)	.	.	.
Cc1nc2ccc(N)cc2s1	.	.	.
CC(C)c1ccc2oc(-c3cc(N)ccc3O)nc2c1	.	16µM	13µM
SMILES	Imprint erasure	p53ts 39C tox	p53ts 32C kill
C[C@H]1C[C@H]2[C@H]3CCC4=CC(=O)C=C[C@@]4(C)[C@]3(F)[C@H](O)C[C@]2(C)[C@@]1(O)C(=O)COP(=O)(O)O	.[10.9 µM]	.[9.22 µM]	.[9.22 µM]
C[N+](C)(C)c1ncnc2c1ncn2[C@@H]1C[C@H](O)[C@@H](CO)O1	.[10.9 µM]	.[9.22 µM]	.[9.22 µM]
COc1cc(-c2nnc(SCC(=O)N3CCCc4ccccc43)o2)cc(OC)c1OC	.[10.9 µM]	.	.
CCNC(=O)c1ccc(NC(=O)N2CCCCc3ccccc32)cc1	.[10.9 µM]	.	.
C#C[C@]1(O)CC[C@@H]2[C@H]3CCc4cc(OC)ccc4[C@@H]3CC[C@@]21C	.	.	.
COC(=O)[C@@]1(Cc2ccccc2)[C@H]2c3cc(C(=O)N(C)C)n(Cc4ccccn4)c3C[C@H]2CN1C(=O)c1ccccc1	.	.	.
Cn1c(=O)c2c(-c3ccc(Br)cc3)n(CCc3ccccc3)cc2n(C)c1=O	.[10.9 µM]	.	.
COC(=O)C1C(=O)c2c([nH]c(C(=O)OCC3CCCO3)c2C)CC1C (configuration not stated)	.	?	13µM
COc1cccc(-c2cc(NCc3cccs3)ncn2)c1	.	?	25.1µM
CCS(=O)(=O)c1ncc(Cl)c(C(=O)Nc2c(C(=O)Nc3cccc(C)c3)oc3ccccc23)n1	.[10.9 µM]	20µM	?
C/C(N=NC(=[SH+])SCc1ccccc1)=C1\C=CC=CN1.[Cl][Cu]	.[10.9 µM]	/	/
O=C(Nc1nnc(S(=O)(=O)N2CCCc3ccccc32)s1)c1ccc(Cl)cc1	.[10.9 µM]	.	.
COCCCNC(=O)CSc1c2c(nc3ccc(Cl)cc13)CCCC2	.[10.9 µM]	?	?
CN(C)c1ccc(-c2nc(NC3CCNCC3)c3ccccc3n2)cc1	.	10µM	?
CN(C)/C=C1/Sc2ccccc2C1=O	/	.	.
COC(=O)c1ccc(C(NC(=O)OCc2ccccc2)/C(C)=C/[C@@H](C)C(=O)NCc2nn(-c3ccccc3)nc2C)cc1 (some centres not stated)	.	.	.
CC(C)c1ccc(-c2noc(SCC(=O)N(C)c3ccc(F)cc3)n2)cc1	.[10.9 µM]	.	.
Cc1ccc(-n2[nH]c(C)c(C=Nc3ccc(C)cn3)c2=O)cc1	.	13µM	13µM
Cc1cc(C)cc(C(=O)Nc2nnc(SCC(=O)N3CCCc4ccccc43)s2)c1	/	.	/
CCCCC(=O)NC1(C(F)(F)F)C(=O)Nc2c1c(=O)[nH]c(=O)n2-c1ccc(C)c(C)c1 (configuration not stated)	.[10.9 µM]	.	.
Cc1cccc(CNC(=O)C2CCN(c3nc4ccc(Cl)cc4[nH]3)CC2)c1	.[10.9 µM]	.	.
O=C1C(c2ccc(F)cc2)N(CCc2ccccc2)C(=O)CN1C1CCCCC1 (configuration not stated)	.[10.9 µM]	.	.
COc1ccc(Br)cc1S(=O)(=O)Nc1cc(-c2cn3ccccc3n2)ccc1C	.[10.9 µM]	.	.
Cc1ccc(CSc2nc3cccnc3n2Cc2ccc(C(=O)NC3CCCCC3)cc2)cc1	/	/	11.2µM
CCN1C(=O)[C@H]2[C@H]3[C@H](O)[C@H](O)C/C(=N/NC(=O)OCc4ccccc4)[C@H]3CC[C@@H]2C1=O	/	.[9.22 µM]	.[9.22 µM]
SMILES	Imprint erasure	p53ts 39C tox	p53ts 32C kill
COc1cc(C(=O)N2CCC(c3nc4ccccc4o3)CC2)cc(OC)c1OC	.[10.9 µM]	.	.
O=C(NCc1ccc(F)cc1)c1cc2c(=O)n3ccccc3nc2s1	.[10.9 µM]	.	.
CCCC(=O)Oc1c(Sc2ccc(Cl)cc2)c(C)nn1-c1ccccc1	.[10.9 µM]	.	?
O[C@@H](COc1cccc2ccccc12)CN1CCOCC1	.[10.9 µM]	.[9.22 µM]	.[9.22 µM]
CC1(C)CCCC(C)(C)N1CC(O)COCCOc1ccc(Br)cc1 (configuration not stated)	/	4.5µM	?
O=C(Nc1ccc(Cl)cc1)C1CCCN(S(=O)(=O)c2ccc3[nH]c(=O)ccc3c2)C1 (configuration not stated)	?	.	.
CC(C)c1nn2c(=O)cc(COC(=O)c3ccc(NC(=O)COc4ccccc4)cc3)nc2s1	.[10.9 µM]	.	.
CC1(C)Cc2c(sc3nc(-c4cccs4)n(N)c(=O)c23)CO1	.	?	?
COC(=O)c1ccc(C(NC(=O)OCc2ccccc2)/C(F)=C/[C@@H](C)C(=O)Nc2ccc(OC)cc2)cc1 (some centres not stated)	.	?	?
CC1=C(C(=O)Nc2ccccc2C)C(c2ccccn2)n2nc(SCc3ccccc3F)nc2N1 (configuration not stated)	.[10.9 µM]	6.3µM	.
COc1ccc(-c2nc3cnc(N(C)C)nc3n(C[C@H]3CCCO3)c2=O)cc1	.	.	.
CN(C(=O)c1ccccc1C(=O)O)C1CC(C)(C)NC(C)(C)C1	.	.	.
CN1C(=O)Cc2cc(S(=O)(=O)CCC(=O)N3CCN(c4ccc(Cl)cc4)CC3)ccc21	.[10.9 µM]	.	.
CO[Si](CCCNCCC[Si](OC)(OC)OC)(OC)OC	.	.	.[1.84 µM]
